The text below walks through data of PubChem BioAssay (EPA / NIEHS).

The target of experiment [1] is Transcription factor E2F1 (Homo sapiens) (UniProt Q01094). The experiment can be described thus: ATG_E2F_CIS: Attagene CIS-FACTORIAL HepG2 Assay for human E2F Transcription Factor 1 (AID 2282935). As to conditions: HepG2 Attagene cis-reporter, E2F reporter RNA transcripts; actives raise or lower the signal. The method, boiled down:
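Multiplexed cis-reporter assay: HepG2, transient transfection, 24 h dosing, mRNA quantitation by labeled RT-PCR and CE.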

A short description of experiment [2]: ATG_E_Box_CIS: Attagene CIS-FACTORIAL HepG2 Assay for human Enhancer Box (E-box) (AID 2282936). As to conditions: HepG2 E-box cis-reporter transcription, actives raise or lower the signal. Summed up: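 Multiplexed CIS reporter system in transiently transfected HepG2 cells measures native transcription factor activity. Reporter RNA after 24 h exposure is profiled by RT-PCR-capillary electrophoresis.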

Experiment [3] is described as follows: ATG_M_61_CIS: Attagene CIS-FACTORIAL HepG2 Assay for M61 Transcription Factor (Internal Marker) (AID 2282937). Particulars: HepG2 Attagene CIS-FACTORIAL M61 internal marker reporter; actives raise or lower the signal. Summed up: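 Readout is reporter mRNA by RT-PCR, fluorescent primer extension and capillary electrophoresis, with gain or loss fitted relative to DMSO. Transfected HepG2 cells carrying endogenous-TF-driven cis reporters were exposed to chemicals for 24 hours.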

A short description of experiment [4]: ATG_EGR_CIS: Attagene CIS-FACTORIAL HepG2 Assay for human Early Growth Response 1 (EGR1) (AID 2282938). As to conditions: HepG2 Attagene CIS-FACTORIAL EGR reporter mRNA; actives raise or lower the signal. The method, boiled down:
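After 24 h compound exposure, RNA from reporter-transfected HepG2 cells was reverse-transcribed, PCR-amplified, fluorescently labelled and resolved by capillary electrophoresis. EGR1 reporter transcript changes, up or down, were fitted against DMSO, reflecting endogenous transcription-factor activity.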

Experiment [5] in a line: ATG_ERE_CIS: Attagene CIS-FACTORIAL HepG2 Assay for Estrogen Response Element (ERE) (AID 2282940). As to conditions: HepG2 ERE cis-reporter, Attagene RNA transcript; actives raise or lower the signal. Summed up:
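Readout: reporter mRNA induction by RT-PCR, FAM-labelled primer extension, HpaI digestion and capillary electrophoresis, 24 h after dosing transfected HepG2 cells. Endogenous transcription factors act on cis-element-regulated reporters. Gain or loss fitted against DMSO.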

Experiment [6] can be described thus: ATG_Ets_CIS: Attagene CIS-FACTORIAL HepG2 Assay for human Erythroblast Transformation Specific (ETS) (AID 2282941). Particulars: HepG2 ETS cis-reporter transcription, actives raise or lower the signal. Summed up:
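HepG2 cells transiently transfected with cis-promoter reporter transcription units were dosed for 24 h; reporter mRNA was measured by RT-PCR, 6-FAM primer extension, HpaI digestion and capillary electrophoresis, with bidirectional fitting against DMSO baseline.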

For experiment [7], the target named is Hepatocyte nuclear factor 3-beta (Homo sapiens) (UniProt Q9Y261). Description: ATG_FoxA2_CIS: Attagene CIS-FACTORIAL HepG2 Assay for human Forkhead box A2 (FOXA2) (AID 2282942). As to conditions: HepG2 cis-reporter transcription factor activity, 24 h; actives raise or lower the signal. Summed up:
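Endogenous transcription factor activity is captured via cis-element-driven reporter transcripts in transfected HepG2. Total RNA taken at 24 h post-dosing; labelled RT-PCR products resolved by capillary electrophoresis. Gain or loss fitted versus DMSO.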

A short description of experiment [8]: ATG_FoxO_CIS: Attagene CIS-FACTORIAL HepG2 Assay for human Forkhead box O (FoxO) (AID 2282943). Particulars: HepG2 Attagene cis-reporter, FoxO element, mRNA; actives raise or lower the signal. The method, boiled down:
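Values reflect reporter mRNA induction or loss in HepG2 cells 24 h post-dosing, fitted bidirectionally with DMSO as negative control and baseline. Detection used RT-PCR and fluorescence capillary electrophoresis.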

Experiment [9] is described as follows: ATG_GATA_CIS: Attagene CIS-FACTORIAL HepG2 Assay for human GATA Binding Protein (AID 2282944). As to conditions: HepG2 GATA cis-element reporter, Attagene multiplex mRNA; actives raise or lower the signal. Summed up: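 Read-out: fluorescent reporter mRNA fragments resolved by capillary electrophoresis after RT-PCR. Human liver HepG2 cells carried transiently transfected cis-regulated reporter constructs; chemicals incubated 24 h; gain or loss of signal fitted relative to DMSO.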

The nature of experiment [10]: ATG_GLI_CIS: Attagene CIS-FACTORIAL HepG2 Assay for human Zinc Finger Protein GLI1 (AID 2282945). As to conditions: HepG2, Attagene cis-factorial reporter mRNA, GLI element; actives raise or lower the signal. Summed up:
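HepG2 cells transiently transfected with cis-promoter multiplexed reporter units report endogenous transcription factor activity. After 24 h chemical exposure, reporter mRNA was quantified by RT-PCR, 6-FAM labelling, HpaI digestion and capillary electrophoresis, with bidirectional fitting against DMSO.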

Experiment [11] addresses Bile acid receptor (Homo sapiens) (UniProt Q96RI1). Description: ATG_IR1_CIS: Attagene CIS-FACTORIAL HepG2 Assay for human Nuclear Receptor Subfamily 1 Group H Member 4 (NR1H4), IR1 submotif (AID 2282946). As to conditions: IR1 reporter transcription, actives raise or lower the signal. Summed up:
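Transient MRTU transfection, HepG2; 24 h dosing; RNA → RT-PCR → 6-FAM primer extension → HpaI digest → capillary electrophoresis fluorescence. Gain/loss of signal fitted relative to DMSO.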

The nature of experiment [12]: ATG_GRE_CIS: Attagene CIS-FACTORIAL HepG2 Assay for human Glucocorticoid Response Elements (GRE) (AID 2282947). As to conditions: HepG2 GRE cis-reporter, Attagene multiplex mRNA; actives raise or lower the signal. The method, boiled down:
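Following 24 h chemical exposure of transiently transfected HepG2 cells, total RNA was reverse-transcribed and reporter cDNA amplified, fluorescently labelled and sized by capillary electrophoresis. Signal gain or loss was fitted relative to DMSO vehicle.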

Experiment [13] in a line: ATG_ISRE_CIS: Attagene CIS-FACTORIAL HepG2 Assay for human Interferon Regulatory Factor 1 (IRF1) binding to an Interferon-Stimulated Response Element (ISRE) (AID 2282948). Particulars: HepG2 ISRE cis-reporter (Attagene), mRNA transcription readout; actives raise or lower the signal. The method, boiled down:
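HepG2 cells transiently transfected with multiplexed cis-promoter reporter units; after 24 h compound exposure, reporter mRNA quantified by RT-PCR, FAM labelling, HpaI digestion and capillary electrophoresis. Bidirectional fit versus DMSO baseline.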

The nature of experiment [14]: ATG_M_32_CIS: Attagene CIS-FACTORIAL HepG2 Assay for M32 Transcription Factor (Internal Marker) (AID 2282949).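 Also: background control marker of the multiplexed CIS panel rather than a real target.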 As to conditions: HepG2 Attagene cis-factorial M32 reporter, mRNA; actives raise or lower the signal. The method, boiled down:
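Fluorescent capillary electrophoresis peaks of HpaI-digested, FAM-labelled RT-PCR reporter products give the signal. Source: transiently transfected human liver HepG2 cells, 24 h after chemical dosing; bidirectional fitting against DMSO.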

Experiment [15] in a line: ATG_M_06_CIS: Attagene CIS-FACTORIAL HepG2 Assay for M06 Transcription Factor (Internal Marker) (AID 2282950). Particulars: HepG2 Attagene CIS-FACTORIAL M06 internal marker reporter; actives raise or lower the signal. The method, boiled down: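 Terse: HepG2, transient MRTU transfection (FuGene 6), 24 h dosing; total RNA, oligo(dT) RT, PCR, FAM label, HpaI cut, capillary electrophoresis; bidirectional fit vs DMSO baseline; background-control endpoint.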

The target in experiment [16] is Hypoxia-inducible factor 1-alpha (Homo sapiens) (UniProt Q16665). The experiment can be described thus: ATG_HIF1a_CIS: Attagene CIS-FACTORIAL HepG2 Assay for human Hypoxia Inducible Factor 1 (HIF1A) (AID 2282951). As to conditions: HepG2 Attagene cis-factorial HIF1a reporter transcription; actives raise or lower the signal. The method, boiled down:
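Activity is fitted in both directions relative to DMSO. Reporter transcripts are read by RT-PCR, fluorescent primer extension and capillary electrophoresis after 24 h chemical treatment. The cells are HepG2 carrying transiently transfected cis-element-driven reporter units responding to endogenous factors.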

For experiment [17], the target named is Hepatocyte nuclear factor 6 (Homo sapiens) (UniProt Q9UBC0). Description: ATG_HNF6_CIS: Attagene CIS-FACTORIAL HepG2 Assay for human Hepatocyte Nuclear Factor 6 (HNF6) (AID 2282952). Particulars: HepG2 Attagene cis-factorial HNF6 reporter transcription; actives raise or lower the signal. The method, boiled down:
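Reporter mRNA induction or loss in HepG2 after 24 h exposure; transient cis-MRTU transfection; fragments quantified by capillary electrophoresis; bidirectional analysis, DMSO as negative control.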

The target of experiment [18] is Heat shock factor protein 1 (Homo sapiens) (UniProt Q00613). Description: ATG_HSE_CIS: Attagene CIS-FACTORIAL HepG2 Assay for human Heat Shock Transcription Factor 1 (HSE) (AID 2282953). Particulars: HepG2 HSE cis-reporter, Attagene RNA transcription; actives raise or lower the signal. The method, boiled down: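 Read-out: fluorescence of reporter-specific RT-PCR fragments separated by capillary electrophoresis. HepG2 carrying transfected cis-element reporter units; 24 h dosing; activity fitted in both directions relative to DMSO baseline.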

Experiment [19] is described as follows: ATG_MRE_CIS: Attagene CIS-FACTORIAL HepG2 Assay for human Metal Responsive Element (MRE) (AID 2282954). Particulars: HepG2 MRE cis-reporter transcription, Attagene multiplex; actives raise or lower the signal. The method, boiled down: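 Step one: transfect HepG2 with cis-regulated reporter units. Step two: dose 24 h. Step three: isolate RNA, RT-PCR, 6-FAM label, HpaI digest, capillary electrophoresis. Fit bidirectionally to DMSO.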

Experiment [20] is described as follows: ATG_M_19_CIS: Attagene CIS-FACTORIAL HepG2 Assay for M19 Transcription Factor (Internal Marker) (AID 2282939). Particulars: HepG2 Attagene CIS-FACTORIAL M19 internal marker reporter; actives raise or lower the signal. Summed up: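 Readout: fluorescent reporter-transcript fragments by capillary electrophoresis after RT-PCR. Human HepG2 liver cells carried transfected MRTU constructs reporting endogenous transcription-factor activity; exposure 24 h. Gain or loss of signal fitted relative to DMSO.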

The term AC50 denotes the concentration at which the activity in the assay is half-maximal.

The source made the active and inactive calls. The calls were made as follows: active = hit-call score of the fitted dose curve at least 0.9, where 1 is the maximum; inactive = score below 0.9.

Sequence of Hepatocyte nuclear factor 6 (Homo sapiens) (Q9UBC0 whole entry, looked up, the tested form may be a part): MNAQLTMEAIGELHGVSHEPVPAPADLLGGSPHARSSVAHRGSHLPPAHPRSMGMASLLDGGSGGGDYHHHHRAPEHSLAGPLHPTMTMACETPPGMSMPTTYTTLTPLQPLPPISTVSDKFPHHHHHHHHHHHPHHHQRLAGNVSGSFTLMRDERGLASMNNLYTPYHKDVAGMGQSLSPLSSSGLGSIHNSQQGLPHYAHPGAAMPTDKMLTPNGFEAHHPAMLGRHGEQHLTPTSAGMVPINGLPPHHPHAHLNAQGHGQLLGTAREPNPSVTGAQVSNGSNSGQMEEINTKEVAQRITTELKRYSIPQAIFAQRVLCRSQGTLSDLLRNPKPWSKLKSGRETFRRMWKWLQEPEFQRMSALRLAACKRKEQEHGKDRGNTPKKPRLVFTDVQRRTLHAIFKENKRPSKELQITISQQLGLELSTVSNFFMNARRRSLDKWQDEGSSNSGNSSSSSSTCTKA
Sequence of Hepatocyte nuclear factor 3-beta (Homo sapiens) (Q9Y261 whole entry, looked up): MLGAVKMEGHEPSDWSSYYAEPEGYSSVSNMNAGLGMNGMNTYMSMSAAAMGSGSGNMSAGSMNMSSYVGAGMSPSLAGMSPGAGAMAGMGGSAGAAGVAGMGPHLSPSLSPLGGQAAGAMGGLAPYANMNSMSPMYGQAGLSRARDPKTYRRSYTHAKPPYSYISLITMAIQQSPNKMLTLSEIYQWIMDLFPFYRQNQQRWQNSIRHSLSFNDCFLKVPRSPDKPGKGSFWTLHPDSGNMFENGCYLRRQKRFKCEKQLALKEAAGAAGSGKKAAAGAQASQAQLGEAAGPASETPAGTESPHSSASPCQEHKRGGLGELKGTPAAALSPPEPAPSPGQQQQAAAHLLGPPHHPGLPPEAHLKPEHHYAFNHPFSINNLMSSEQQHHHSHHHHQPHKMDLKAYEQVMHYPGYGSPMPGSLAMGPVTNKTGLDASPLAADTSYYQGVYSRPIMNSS
Sequence of Hypoxia-inducible factor 1-alpha (Homo sapiens) (Q16665 whole entry, looked up): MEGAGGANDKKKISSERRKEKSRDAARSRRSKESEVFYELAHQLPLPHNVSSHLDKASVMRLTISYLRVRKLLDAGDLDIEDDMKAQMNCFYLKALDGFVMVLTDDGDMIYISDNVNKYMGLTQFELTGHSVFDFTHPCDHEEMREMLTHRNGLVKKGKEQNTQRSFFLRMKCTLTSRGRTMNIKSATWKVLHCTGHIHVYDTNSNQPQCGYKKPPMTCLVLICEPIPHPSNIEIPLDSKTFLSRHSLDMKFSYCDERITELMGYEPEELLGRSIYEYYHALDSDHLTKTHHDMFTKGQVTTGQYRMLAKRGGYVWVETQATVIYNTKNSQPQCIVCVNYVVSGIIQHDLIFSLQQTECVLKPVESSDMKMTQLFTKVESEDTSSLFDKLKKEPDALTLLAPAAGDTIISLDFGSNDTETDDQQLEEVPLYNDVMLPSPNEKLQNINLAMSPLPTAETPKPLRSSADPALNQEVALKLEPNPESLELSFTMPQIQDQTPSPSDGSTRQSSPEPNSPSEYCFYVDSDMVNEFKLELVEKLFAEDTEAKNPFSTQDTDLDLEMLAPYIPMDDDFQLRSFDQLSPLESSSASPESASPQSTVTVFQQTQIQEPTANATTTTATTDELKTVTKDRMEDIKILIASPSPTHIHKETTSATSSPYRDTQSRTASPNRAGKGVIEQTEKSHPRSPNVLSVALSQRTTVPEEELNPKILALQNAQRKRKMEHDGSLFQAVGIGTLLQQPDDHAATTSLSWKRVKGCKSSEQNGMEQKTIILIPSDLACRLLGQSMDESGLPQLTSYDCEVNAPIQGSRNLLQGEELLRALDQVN
Sequence of Heat shock factor protein 1 (Homo sapiens) (Q00613 whole entry, looked up, the tested form may be a part): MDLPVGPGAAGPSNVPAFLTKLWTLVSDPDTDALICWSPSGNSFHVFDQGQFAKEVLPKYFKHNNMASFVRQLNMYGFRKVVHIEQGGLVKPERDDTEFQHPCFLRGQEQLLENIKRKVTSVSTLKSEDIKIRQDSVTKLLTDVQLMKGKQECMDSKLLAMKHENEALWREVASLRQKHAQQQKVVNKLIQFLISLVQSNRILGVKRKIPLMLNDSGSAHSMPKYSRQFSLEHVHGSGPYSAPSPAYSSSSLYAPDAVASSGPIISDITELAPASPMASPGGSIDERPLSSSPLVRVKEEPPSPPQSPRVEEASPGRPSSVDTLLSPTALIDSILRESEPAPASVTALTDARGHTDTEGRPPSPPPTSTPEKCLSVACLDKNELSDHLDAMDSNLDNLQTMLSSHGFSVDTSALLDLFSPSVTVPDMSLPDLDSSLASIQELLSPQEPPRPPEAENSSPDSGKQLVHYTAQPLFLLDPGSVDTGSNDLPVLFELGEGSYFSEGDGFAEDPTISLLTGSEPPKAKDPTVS
Sequence of Transcription factor E2F1 (Homo sapiens) (Q01094 whole entry, looked up): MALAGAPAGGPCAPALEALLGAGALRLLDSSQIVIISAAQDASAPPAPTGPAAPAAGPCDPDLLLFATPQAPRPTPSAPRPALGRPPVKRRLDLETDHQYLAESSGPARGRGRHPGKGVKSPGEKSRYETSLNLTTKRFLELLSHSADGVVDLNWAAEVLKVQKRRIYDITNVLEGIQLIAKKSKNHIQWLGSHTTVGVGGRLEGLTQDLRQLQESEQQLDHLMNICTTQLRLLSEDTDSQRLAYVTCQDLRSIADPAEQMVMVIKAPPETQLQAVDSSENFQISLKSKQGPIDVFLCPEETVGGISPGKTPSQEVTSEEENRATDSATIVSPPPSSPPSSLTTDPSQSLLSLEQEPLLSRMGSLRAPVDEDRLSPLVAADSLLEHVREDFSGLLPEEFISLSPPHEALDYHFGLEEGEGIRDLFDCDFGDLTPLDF
Sequence of Bile acid receptor (Homo sapiens) (Q96RI1 whole entry, looked up): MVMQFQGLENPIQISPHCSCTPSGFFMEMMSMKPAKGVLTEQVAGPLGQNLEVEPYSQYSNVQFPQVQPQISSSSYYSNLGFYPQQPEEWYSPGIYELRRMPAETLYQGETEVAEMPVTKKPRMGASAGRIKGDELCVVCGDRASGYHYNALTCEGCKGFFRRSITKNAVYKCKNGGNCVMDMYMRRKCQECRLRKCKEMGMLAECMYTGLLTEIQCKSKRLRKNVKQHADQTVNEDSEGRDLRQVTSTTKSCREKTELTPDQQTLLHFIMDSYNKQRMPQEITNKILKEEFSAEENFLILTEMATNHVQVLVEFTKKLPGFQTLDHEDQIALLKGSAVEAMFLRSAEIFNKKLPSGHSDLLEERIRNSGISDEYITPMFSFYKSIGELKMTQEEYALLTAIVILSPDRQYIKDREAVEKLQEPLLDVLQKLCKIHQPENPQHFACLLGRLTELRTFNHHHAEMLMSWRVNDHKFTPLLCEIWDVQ

Regarding `NC(=O)Cn1c(=O)cc(CCN2CCN(c3nccc4sccc34)CC2)c2ccc(F)cc21`, the call in experiment [1], in [2], in experiment [3], in [4], in experiment [5] and in [6] was inactive. The call in [7], in experiment [8], in experiment [9], in experiment [10], in experiment [11] and in experiment [12] was inactive. In addition, the compound was called inactive in experiment [13], in experiment [14], in experiment [15], in experiment [17], in experiment [18] and in experiment [19]. Moreover, in [16], the AC50 was 61.4 µM (active).
Take `CCCCCCOCCO`: the compound was classed as inactive in experiment [1], in experiment [2], in [3], in experiment [4], in [20] and in [6]. The outcome in experiment [7], in experiment [8], in [9], in [10], in experiment [12] and in experiment [13] was inactive. Moreover, the compound was called inactive in experiment [14], in [15], in experiment [16], in experiment [17], in experiment [18] and in experiment [19].
For `COC(=O)c1ccc(O)cc1`, the compound was called inactive in experiment [1], in [2], in experiment [3], in experiment [4], in experiment [20] and in experiment [6]. Moreover, the compound was called inactive in experiment [7], in experiment [8], in [9], in [10], in experiment [12] and in experiment [13]. Moreover, the compound was called inactive in experiment [14], in [15], in experiment [16], in experiment [17], in experiment [18] and in [19]. Moreover, in experiment [5], the AC50 is 67.4 µM (active).
As for `CCCCCCCCCCO`, the compound was called inactive in experiment [1], in experiment [2], in experiment [3], in [4], in experiment [20] and in [6]. Besides, the compound was classed as inactive in experiment [7], in experiment [8], in [9], in [10], in [11] and in experiment [12]. Further, the call in experiment [13], in experiment [14], in [15], in [16], in experiment [17] and in experiment [18] was inactive. Further, in [19], the half-maximal activity concentration (AC50) was 160 µM (active).
As to `CNCc1cc(F)ccc1Oc1ccc(Cl)c(Cl)c1`, the call in [1], in experiment [2], in [3], in experiment [4], in experiment [20] and in experiment [6] was inactive. Further, the outcome in experiment [7], in experiment [8], in [9], in experiment [10], in [12] and in experiment [13] was inactive. The outcome in [14], in experiment [15], in experiment [16], in experiment [17], in experiment [18] and in experiment [19] was inactive.
Regarding `Cc1ccc(C)c(O)c1C`, the result in experiment [1], in experiment [2], in [3], in experiment [4], in experiment [20] and in experiment [5] was inactive. Moreover, the compound was called inactive in experiment [6], in experiment [7], in experiment [8], in experiment [9], in experiment [10] and in [12]. Besides, the result in experiment [13], in experiment [14], in experiment [15], in experiment [16], in [17] and in [18] was inactive. The result in experiment [19] was inactive.
For `Cc1nc(-c2ccc3c(c2)CCN(CCC2CCC(NC(=O)/C=C/c4ccc(F)cc4)CC2)CC3)no1` (stereo unspecified), the compound was classed as inactive in [1], in [2], in experiment [3], in experiment [4], in experiment [20] and in [6]. For the same compound, the call in [7], in [8], in experiment [9], in [10], in experiment [11] and in experiment [12] was inactive. Moreover, the compound was called inactive in experiment [13], in experiment [14], in experiment [15], in experiment [16], in [17] and in experiment [18]. Moreover, the compound was classed as inactive in [19].
